# Laboratory results published in PubChem BioAssay (NCATS).
# Results filed as inconclusive are left out. Unmarked numbers belong to inactive results. Calls of active or inactive are those of the source. The call rests on the fitted dose curve; in most records, active means well fitted inhibition curve with a large enough effect; inconclusive means small, poorly fitted or top-dose-only effect; inactive means flat fitted curve, though single readings scatter. Peptide text beside a SMILES is read from it.
# Tested on: PAD
# Experiment: qHTS profiling for inhibitors of Plasmodium falciparum proliferation (AID 504749); further: nearly all actives have a fitted effect of over 60% in size;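 on activity, negative = inhibition: 0% = DMSO vehicle and full inhibition = artemisinin control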
# Conditions: P. falciparum in erythrocytes, SYBR Green DNA, 72 h; series mostly up to 12.8 µM; activity, negative = inhibition: at the top concentration
# In short: (§1)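 P. falciparum-infected erythrocytes (0.3% parasitemia, 2.5% hematocrit) incubated with compound 72 h at 37 C, 5% CO2. Parasite DNA detected by SYBR Green after lysis, overnight at room temperature; normalised to 0.29 uM artemisinin and DMSO.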
# Potency means the concentration at half of the fitted maximal effect.
SMILES,"activity, negative = inhibition",Potency
CC(=O)OC1CCC2C3CCc4cc(O)ccc4C3CCC12C (centres undefined),2.39% [at 28.7 µM],–
CN(C)CCCOC1C(C(O)CO)OC2OC(C)(C)O[C@@H]21 (some centres undefined),16.1% [at 28.7 µM],–
COc1cc(C2c3cc4c(cc3C(O[C@@H]3OC5COC(c6cccs6)OC5C(O)C3O)C3COC(=O)C23)OCO4)cc(OC)c1O (some centres undefined),–,2 µM (active)

# Tested on: PC15
# Experiment: as above
# Conditions: P. falciparum in erythrocytes, SYBR Green DNA, 72 h; series mostly up to 12.8 µM; activity, negative = inhibition: at the top concentration
# In short: as §1
SMILES,"activity, negative = inhibition",Potency
CCC(C)C(=O)OC1CCC=C2C=CC(C)C(CCC3CC(O)CC(=O)O3)[C@@H]21 (some centres undefined),-12.3% [at 28.7 µM],–
C[C@]1(c2ccccc2)OC(C(=O)O)=CC1=O,5.33% [at 28.7 µM],–
OCC1OC([S-])[C@H](O)C(O)C1O.[Au+] (some centres undefined),7.25% [at 28.7 µM],–
COC(=O)N/N=C/C1=C[N+](=O)c2ccccc2[N+]1=O,7.16% [at 28.7 µM],–
CN1CC(=O)N=C1N,20% [at 28.7 µM],–
CNC1CC(N)[C@H](O)[C@@H](O[C@@H]2OC(CO)C3OC4(OC(C(N)CO)C(O)C(O)C4O)O[C@@H]3[C@H]2O)C1O (some centres undefined),0.938% [at 28.7 µM],–
COC1C=CO[C@@]2(C)Oc3c(C)c(O)c4c(O)c(c(C=NN5CCN(C)CC5)c(O)c4c3C2=O)NC(=O)/C(C)=C\C=CC(C)C(O)[C@@H](C)C(O)C(C)[C@H](OC(C)=O)C1C (some centres undefined),–,0.398 µM (active)
CC(=O)N[C@@H]1C(O)OC(CO)C(O)C1O (some centres undefined),0.483% [at 28.7 µM],–
CCC(CCC(C)C1CCC2C3CC=C4CC(O)CC[C@@]4(C)C3CC[C@@]12C)C(C)C (some centres undefined),7.5% [at 28.7 µM],–
O=C1OC(CO)C(O)C(O)C1O (centres undefined),6.55% [at 28.7 µM],–
COc1ccc(CC(N)C(=O)NC2C(CO)OC(n3cnc4c(N(C)C)ncnc43)C2O)cc1 (centres undefined),–,1.26 µM (active)
CCCC(=O)O[C@]1(C(=O)CO)CCC2[C@@H]3CCC4=CC(=O)CC[C@]4(C)C3C(O)C[C@]21C (some centres undefined),5.34% [at 28.7 µM],–
COC(=O)C(Cc1ccccc1)NC(=O)C(N)CC(=O)O (stereo not drawn) (H-Asp-Phe-OMe; configuration not given here),4.05% [at 28.7 µM],–
CC[C@@]12CCCN3CCc4c(n(c5ccccc45)[C@](O)(C(=O)OC)C1)C32 (some centres undefined),1.46% [at 28.7 µM],–
CC1(C)SC2C(N3C(=O)C(c4ccccc4)NC3(C)C)C(=O)N2C1C(=O)O (centres undefined),5.53% [at 28.7 µM],–
CC1CCC(C(C)C)C(=O)C1 (centres undefined),13.9% [at 28.7 µM],–

SMILES,"activity, negative = inhibition",Potency
CC(=O)N[C@H](CC(C)C)C(=O)O,6.93% [at 28.7 µM],–
CC(C)C1CCC(C(=O)NC(Cc2ccccc2)C(=O)O)CC1 (centres undefined),-7.36% [at 28.7 µM],–
COc1ccc2cc(C(C)CO)ccc2c1 (centres undefined),-1.35% [at 28.7 µM],–
CNC1C(OC2C(O[C@@H]3C(O)C(O)[C@@H](N=C(N)N)C(O)C3N=C(N)N)OC(C)[C@@]2(O)CO)OC(CO)C(O)C1O (some centres undefined),11.1% [at 28.7 µM],–
CC1C2CCC3C4CC=C5CC(N(C)C)CC[C@@]5(C)C4CC[C@@]32CN1C (some centres undefined),-18.8% [at 28.7 µM],–
C[C@]12C=CC(=O)C=C1CCC1C2C(O)C[C@]2(C)C1CC[C@]2(O)C(=O)CO (some centres undefined),17.7% [at 28.7 µM],–
COc1ccc2c(c1)N(C[C@@H](C)CN(C)C)c1ccccc1S2,-10.8%,–
CCOC(=O)C1=CC(OC(CC)CC)C(NC(C)=O)C(N)C1 (centres undefined),-1.77% [at 28.7 µM],–
CN(C)CCc1c[nH]c2ccc(CC3COC(=O)N3)cc12 (centres undefined),2.57% [at 28.7 µM],–
NCC1CCC(N)C(O[C@@H]2C(O)[C@H](O[C@H]3OC(CO)C(O)C(N)C3O)[C@@H](N)C[C@H]2N)O1 (some centres undefined),16.6% [at 28.7 µM],–
OCC1O[C@H](OC2C(CO)O[C@@](O)(CO)C2O)C(O)C(O)C1O (some centres undefined),5.06% [at 28.7 µM],–
CC1(C)OC2CO[C@]3(COS(N)(=O)=O)OC(C)(C)OC3C2O1 (some centres undefined),-5.71% [at 28.7 µM],–
CC(=O)OC1CCC2C3CCc4cc(O)ccc4C3CCC12C (centres undefined),18% [at 28.7 µM],–
CN(C)CCCOC1C(C(O)CO)OC2OC(C)(C)O[C@@H]21 (some centres undefined),4.94% [at 28.7 µM],–
COc1cc(C2c3cc4c(cc3C(O[C@@H]3OC5COC(c6cccs6)OC5C(O)C3O)C3COC(=O)C23)OCO4)cc(OC)c1O (some centres undefined),–,4.47 µM (active)

# Tested on: PC26
# Experiment: as above
# Conditions: P. falciparum in erythrocytes, SYBR Green DNA, 72 h; series mostly up to 12.8 µM; activity, negative = inhibition: at the top concentration
# In short: as §1
SMILES,"activity, negative = inhibition",Potency
CCC(C)C(=O)OC1CCC=C2C=CC(C)C(CCC3CC(O)CC(=O)O3)[C@@H]21 (some centres undefined),5.52% [at 28.7 µM],–
C[C@]1(c2ccccc2)OC(C(=O)O)=CC1=O,14.1% [at 28.7 µM],–
OCC1OC([S-])[C@H](O)C(O)C1O.[Au+] (some centres undefined),-9.42% [at 28.7 µM],–
COC(=O)N/N=C/C1=C[N+](=O)c2ccccc2[N+]1=O,-13.5% [at 28.7 µM],–
CN1CC(=O)N=C1N,-9.78% [at 28.7 µM],–
CNC1CC(N)[C@H](O)[C@@H](O[C@@H]2OC(CO)C3OC4(OC(C(N)CO)C(O)C(O)C4O)O[C@@H]3[C@H]2O)C1O (some centres undefined),1.48% [at 28.7 µM],–
COC1C=CO[C@@]2(C)Oc3c(C)c(O)c4c(O)c(c(C=NN5CCN(C)CC5)c(O)c4c3C2=O)NC(=O)/C(C)=C\C=CC(C)C(O)[C@@H](C)C(O)C(C)[C@H](OC(C)=O)C1C (some centres undefined),–,1.07 µM (active)
CC(=O)N[C@@H]1C(O)OC(CO)C(O)C1O (some centres undefined),1.52% [at 28.7 µM],–
CCC(CCC(C)C1CCC2C3CC=C4CC(O)CC[C@@]4(C)C3CC[C@@]12C)C(C)C (some centres undefined),9.23% [at 28.7 µM],–
O=C1OC(CO)C(O)C(O)C1O (centres undefined),-1.26% [at 28.7 µM],–
COc1ccc(CC(N)C(=O)NC2C(CO)OC(n3cnc4c(N(C)C)ncnc43)C2O)cc1 (centres undefined),–,0.849 µM (active)
CCCC(=O)O[C@]1(C(=O)CO)CCC2[C@@H]3CCC4=CC(=O)CC[C@]4(C)C3C(O)C[C@]21C (some centres undefined),-2.16% [at 28.7 µM],–
COC(=O)C(Cc1ccccc1)NC(=O)C(N)CC(=O)O (stereo not drawn) (H-Asp-Phe-OMe; configuration not given here),-2.61% [at 28.7 µM],–
CC[C@@]12CCCN3CCc4c(n(c5ccccc45)[C@](O)(C(=O)OC)C1)C32 (some centres undefined),-0.19% [at 28.7 µM],–
CC1(C)SC2C(N3C(=O)C(c4ccccc4)NC3(C)C)C(=O)N2C1C(=O)O (centres undefined),-15.7% [at 28.7 µM],–
CC1CCC(C(C)C)C(=O)C1 (centres undefined),-11.6% [at 28.7 µM],–
CC(=O)N[C@H](CC(C)C)C(=O)O,0.447% [at 28.7 µM],–
CC(C)C1CCC(C(=O)NC(Cc2ccccc2)C(=O)O)CC1 (centres undefined),-0.145% [at 28.7 µM],–
COc1ccc2cc(C(C)CO)ccc2c1 (centres undefined),4.18% [at 28.7 µM],–
COc1ccc2cc1Oc1ccc(cc1)CC1c3c(cc4c(c3Oc3cc5c(cc3OC)CCN(C)C5C2)OCO4)CCN1C (centres undefined),–,12 µM (active)
CNC1C(OC2C(O[C@@H]3C(O)C(O)[C@@H](N=C(N)N)C(O)C3N=C(N)N)OC(C)[C@@]2(O)CO)OC(CO)C(O)C1O (some centres undefined),3.18% [at 28.7 µM],–
CC1C2CCC3C4CC=C5CC(N(C)C)CC[C@@]5(C)C4CC[C@@]32CN1C (some centres undefined),1.18% [at 28.7 µM],–
C[C@]12C=CC(=O)C=C1CCC1C2C(O)C[C@]2(C)C1CC[C@]2(O)C(=O)CO (some centres undefined),4.2% [at 28.7 µM],–
CN(C)CCc1c[nH]c2ccc(CC3COC(=O)N3)cc12 (centres undefined),-6.72% [at 28.7 µM],–
NCC1CCC(N)C(O[C@@H]2C(O)[C@H](O[C@H]3OC(CO)C(O)C(N)C3O)[C@@H](N)C[C@H]2N)O1 (some centres undefined),-4.97% [at 28.7 µM],–
OCC1O[C@H](OC2C(CO)O[C@@](O)(CO)C2O)C(O)C(O)C1O (some centres undefined),-2.33% [at 28.7 µM],–
CC1(C)OC2CO[C@]3(COS(N)(=O)=O)OC(C)(C)OC3C2O1 (some centres undefined),3.28% [at 28.7 µM],–
CC(=O)OC1CCC2C3CCc4cc(O)ccc4C3CCC12C (centres undefined),0.667% [at 28.7 µM],–
CN(C)CCCOC1C(C(O)CO)OC2OC(C)(C)O[C@@H]21 (some centres undefined),4.89% [at 28.7 µM],–
COc1cc(C2c3cc4c(cc3C(O[C@@H]3OC5COC(c6cccs6)OC5C(O)C3O)C3COC(=O)C23)OCO4)cc(OC)c1O (some centres undefined),–,3.79 µM (active)
